# Data as given in PubChem BioAssay (NCI).
# About 83,000 compounds went through this panel and 20% of them were active in at least one assay; those are over-represented in the sample as a whole.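 Each cell line was grown in a 96-well plate and treated with one concentration of compound for 48 hours. Values below 10 were considered active.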 Values without a mark were called inactive. The source made the active and inactive calls.
# Tests used:
# Assay in all cases: NCI-60 one-dose screen, 48 h (100 = growth as untreated, 0 = no growth, -100 = all killed)
# Settings in all cases: 10 µM unless noted
# [1] = test system: SR leukemia
# [2] = test system: RPMI-8226 leukemia
# [3] = test system: OVCAR-8 ovarian
# [4] = test system: OVCAR-5 ovarian
# [5] = test system: OVCAR-4 ovarian
# [6] = test system: SK-OV-3 ovarian
# [7] = test system: IGROV1 ovarian
# [8] = test system: OVCAR-3 ovarian
# [9] = test system: HS 578T breast
# [10] = test system: NCI/ADR-RES ovarian
SMILES,growth [1],growth [2],growth [3],growth [4],growth [5],growth [6],growth [7],growth [8],growth [9],growth [10]
CCOc1ccc2c(c1)/C(=C\C=C\C1CC(C)C3CC(OCC)CCC3N1CC)CC(C)N2CC (stereo not given),-47.6% (active),-52.2% (active),6.8% (active),33.6%,15.4%,14.9%,32.4%,8.69% (active),63.6%,60.8%
COc1cc2c(c(OC)c1OC)-c1ccc(NCc3ccccc3)c(=O)cc1[C@@H](NC(C)=O)CC2,2.36% (active),8.4% (active),14.5%,41.8%,29.6%,-6.57% (active),-15.6% (active),-39.2% (active),17.3%,66.4%
CCCCCCCCCCCCSC(=N)N,-32.1% (active),-42.2% (active),-60.6% (active),37.4%,33.1%,79%,-15.2% (active),14.4%,92.1%,35.6%
CCN(CC)CCNC(Cc1ccccc1)c1ccc(OCc2ccccc2)cc1 (stereo not given),24.7%,34.8%,79.7%,56.2%,66.7%,83.1%,57.7%,95.4%,70.8%,76.1%
CCOC(=O)C1=NN(c2ccccc2)C(=O)/C1=C\N1C(=O)/C(=C/c2cccc(O)c2)SC1=S,83.3%,88.1%,95.8%,121%,98.8%,99.8%,96%,106%,94%,99.3%
CC/C(=C(/CC)c1ccc(O)cc1)c1ccc(O)cc1,21.1%,61.7%,80.1%,89.4%,76.8%,38.4%,82.4%,62.1%,63%,40.8%
COC(=O)C(=[N+]=[N-])C(=O)c1ccc([N+](=O)[O-])o1,58.4%,78.8%,82%,110%,106%,97.2%,97.6%,88.3%,90.3%,93.1%
CC1=CC(=NC(=O)CBr)C=C/C1=N\S(=O)(=O)c1ccccc1,58.3%,84.5%,66.6%,122%,50.6%,91.7%,-3.37% (active),8.58% (active),89.1%,89.4%
CCCCCCCCCCCC[n+]1ccc(CCCCCCCCC)cc1,-32% (active),-54.6% (active),-80.4% (active),-16.8% (active),-79.1% (active),-18.9% (active),-79.5% (active),-85.3% (active),-7.56% (active),35.8%
OC(c1cc(C23CC4CC(CC(C4)C2)C3)nc2c(Cl)cc(Cl)cc12)C1CCCCN1 (stereo not given),-60.1% (active),-45.4% (active),-53.9% (active),-56% (active),-78.2% (active),-10.3% (active),-61.7% (active),-89.9% (active),-49.9% (active),-51.2% (active)
Oc1ccc(Cl)cc1C(c1cc(Cl)ccc1O)C(Cl)(Cl)Cl,-25.2% (active),11.5%,29.6%,8.25% (active),20.6%,32%,56%,-16.9% (active),0.476% (active),4.17% (active)
O=C1C=Cc2ccccc2/C1=C/c1nc(-c2ccccc2)oc1O,91.1%,104%,94.7%,97.2%,85.2%,86.6%,71.8%,91.6%,102%,85.7%
CCCc1cc(=O)oc2c3c(c4c(c12)OC(C)(C)CC4)OC(C)[C@H](C)[C@@H]3O (stereo not given in full),45.8%,10.5%,81.7%,86%,83.9%,95.3%,12.7%,112%,74.7%,81.7%
CCOC(=O)C1(C)CCCC1N (stereo not given),90.1%,109%,106%,106%,99.2%,131%,104%,104%,98.5%,116%
Cc1cccc2c(N)c3ccccc3nc12,2.95% (active),-15.4% (active),-9.82% (active),7.56% (active),1.48% (active),-3.15% (active),-13.2% (active),-17.3% (active),16.5%,-47.5% (active)
CC(O)C(O)C(O)C(O)C(O)C(=O)NNc1ccccc1 (stereo not given),49.7%,99.1%,96.4%,84.6%,96.5%,99.5%,80%,99.4%,91.2%,84.2%
O=C(Nc1ccc(Cl)c(Cl)c1)OCc1ccco1,25.7%,51.3%,47.1%,76.5%,64%,83.3%,52.7%,47%,20.5%,34.4%
O=C/C=C/c1ccc([N+](=O)[O-])cc1,87.1%,102%,100%,107%,104%,89.5%,101%,104%,100%,99.6%
